Screening data: PubChem BioAssay, National Center for Advancing Translational Sciences (NCATS)
Cycloheximide cs: Cycloheximide Counterscreen for Small Molecule Inhibitors of Shiga Toxin; max response, %; cell reporter, cycloheximide protein synthesis inhibition counterscreen; hit rate 12% among 300,000; AID 2314, 2010; in the data active = max response mostly above about 13%, no sharp cut-off; inactive = mostly below about 14%; note: read at 38.3 µM for the half of the compounds with a filed dose; 0% is about no effect
HCMV antiviral: qHTS Assay for inhibitors of the human cytomegalovirus (HCMV); HFF cells, HCMV-luciferase reporter, 72 h; stronger effect = lower value; activity change, negative = inhibition, % at 57.5 µM; hit rate 4.5% among 410,000; AID 1259415, 2018; in the data active = activity change below about -60%; inconclusive = no clear call, values can overlap the other calls; inactive = above about -39%; note: % is set by controls: 0 for no effect and ±100 for the full control effect
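After 16 h attachment at 37C, HFF cells received test compound and HCMV-luciferase (1 PFU/cell); reporter luminescence read 72 h later, data normalized against buffer-only and known inhibitor Salinomycin.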
Pf growth 48h: Primary qHTS for delayed death inhibitors of the malarial parasite plastid, 48 hour incubation. hit rate 5.9% among 310,000. Potency, µM (top dose mostly 28.7 µM), inactives show at the top dose activity change, negative = inhibition, hits mostly inhibitors. AID 504832, 2011. P. falciparum luciferase growth in erythrocytes, 48 h; note: potency is the fitted concentration of half-maximal effect; % is set by controls: 0 for no effect and ±100 for the full control effect
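Compounds are pin-transferred into medium, infected erythrocytes (2% hematocrit, 0.1% parasitemia final) are added, and plates sit one parasite generation at 37 C in 5% CO2. Detection reagent is then added and luminescence measured.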
Shiga inhibitor: A qHTS for Small Molecule Inhibitors of Shiga Toxin. Vero cells, Shiga toxin protein synthesis inhibition reporter. inhibition, % at 38.7 µM. hit rate 9.2% among 290,000; in the data active = inhibition mostly above about 28%, no sharp cut-off; inactive = mostly below about 43%; note: 0% is about no effect
Pf growth 96h: Primary qHTS for delayed death inhibitors of the malarial parasite plastid, 96 hour incubation. hit rate 6.9% among 320,000. P. falciparum luciferase reporter growth, 96 h. Potency, µM (titrated, usually from 28.7 µM), inactives show at the highest dose activity change, negative = inhibition, actives largely listed as inhibitors; note: potency is the fitted concentration of half-maximal effect; % is set by controls: 0 for no effect and ±100 for the full control effect
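Infected RBCs, 2% Hct / 0.05% parasitemia final; luciferase-reporter P. falciparum; cpd 96 h, 37 C, 5% CO2; luciferase detection reagent; luminescence.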
* hit, by the source's call; i = inactive; ? = inconclusive; nt = no result shown; + = active, no number; [ ] = dose if it differs, or a comment. In the library only some 20% were active in any assay of this set; here they are far more common. Unless noted, calls come from the whole dose curve; as a rule, active = well fitted inhibition curve with a large enough effect; inconclusive = small, poorly fitted or top-dose-only effect, or another doubt; inactive = no such curve, though single readings can be large or run the other way.

SMILES | Cycloheximide cs | HCMV antiviral | Pf growth 48h | Shiga inhibitor | Pf growth 96h
CN(C)C=C1C(=O)c2ccccc2C1=O | 27* | 83 | 5% | 65* | nt
O=[N+]([O-])c1cc(-c2nc(-c3ccccc3)no2)ccc1NCCc1ccccc1 | nt | 22 | nt | nt | nt
COc1nc(-c2ccccc2)cc(-c2ccc(OC)c(OC)c2)n1 | 21 | 46 | -17% | 56* | 28%
CNc1cncc(-c2cccc(OC)c2F)n1 | nt | 61 | nt | nt | nt
COc1ccc(N(Cc2cc(=O)[nH]c3ccccc23)C(=O)CCl)cc1 | 0 | -101* | ? | nt | 24%
COCCN(C(=O)c1cccc(N2C(=O)CCC2=O)c1)c1nc(-c2ccc([N+](=O)[O-])cc2)cs1 | nt | -39 | ? | nt | 2%
CCN(CC)C(=O)c1ccc(NC(=O)c2cc(S(=O)(=O)N3CCCCCC3)ccc2OC)cc1 | nt | -18 | 7.4µM* | nt | 9.3µM*
Cc1cc(C)c2nc(C)cc(Nc3ccc(C(=O)NCCO)cc3)c2c1 | 1 | -91* | 10µM* | -3 | 12µM*
COc1ccc(/C=C2\C(=O)c3ccccc3OC2c2ccccc2)cc1 (centres undefined) | 9 | 1 | ? | 22 | ?
Cc1ccccc1S(=O)(=O)Cc1ccc(C(=O)O)o1 | 7 | -31 | nt | -1 | 2%
CCOC(=O)C1(c2ccccc2)CCN(CCC(=O)Nc2ccc(F)cc2)CC1 | nt | 0 | 13µM* | nt | 9.3µM*
CC(C)[C@H](Nc1ccc(C(F)(F)F)cc1[N+](=O)[O-])C(=O)O | -2 | -18 | 5% | 15 | 0%
Cc1ccc(/C=C2\SC(=S)N(CCCC(=O)Nc3cccnc3)C2=O)cc1 | 8 | nt | ? | -11 | -2%
C1=C(c2c[nH]c3ccccc23)CCNC1 | -1 | 22 | 9.3µM* | -3 | 6%
Cc1c(C(=O)N(C)c2ccc(Cl)cc2)cnn1-c1ccccc1 | 50* | 57 | 0% | nt | ?
Cc1ccc(Sc2ccc(N3CCC(C(=O)Nc4ccc(C)c(F)c4)CC3)nn2)cc1 | nt | -5 | nt | nt | nt
COc1ccccc1N1CCN(Cc2ccc(O)c3ncccc23)CC1 | 21* | -91* | 2.6µM* | 20 | nt
COc1ccc(CCn2c(S)nc3ccccc3c2=O)cc1 | 30* | nt | nt | 41* | -10%
CCC(=O)c1ccc(-c2ccccc2)cc1 | 29* | 27 | 60% | 34 | 80%
CCCCC1CCC(C(=O)N2CC(=O)Nc3ccc(F)cc3C2c2ccc(F)cc2)CC1 (centres undefined) | nt | -15 | nt | nt | nt
O=C(CCCOc1ccc(Cl)cc1Cl)N1CCC2(CC1)OCCO2 | 17* | 28 | 18% | 34 | nt
Cc1ccccc1-n1c(/C=C/c2ccc(O)cc2)nc2ccccc2c1=O | nt | -92* | nt | nt | nt
CCc1nc2c(oc3ccccc32)c(=O)[nH]1 | 22* | 45 | ? | 35 | 82%
COc1ccc(NC(=O)[C@@H]2CCCN2C(=O)[C@@H]2Cc3ccccc3CN2C(=O)OC(C)(C)C)cc1 | 23 | 23 | 12µM* | 22 | 12µM*
Cc1ccsc1/C=N/NC(=O)c1ccc2ccccc2c1 | 44* | 62 | 2% | 73* | ?
SMILES | Cycloheximide cs | HCMV antiviral | Pf growth 48h | Shiga inhibitor | Pf growth 96h
O=C1COc2ccc(-c3cc(-c4ccccc4)c4c(n3)-c3cc(Cl)ccc3OC4)cc2N1 | nt | 17 | nt | nt | nt
Cc1ccc2cc(C)c3nnc(SCc4ccc(C(=O)O)cc4)n3c2c1C | 0 | -35 | ? | -5 | -4%
COc1ccc(CCNC(=O)Nc2nnc([C@H]3C[C@H](O)[C@@H](CO)O3)s2)cc1OC | nt | 10 | nt | nt | nt
C#CCN(CC=C)C(=O)CCc1nnc(COc2ccccc2)o1 | 42* | 44 | 10% | 59* | 1%
CN1C(=O)/C(=C/c2cccc(Cl)c2)Sc2ccc(C(=O)NCc3cccnc3)cc21 | 4 | -14 | 9.3µM* | -4 | ?
CS(=O)(=O)N(CC(=O)NCc1ccccn1)c1ccc2c(c1)OCCO2 | -2 | -16 | 15% | -5 | 4.1µM*
CN(Cc1ccccc1)C(=O)c1ccc(NC(=O)Cc2cccc(NC(=O)C3CCCN(C(=O)C4CCC4)C3)c2)cc1 (centres undefined) | nt | -29 | 9.3µM* | nt | ?
COc1ccc(OCc2cc(C(=O)NCCCc3ccccc3)no2)c(Cl)c1 | 2 | -10 | ? | 7 | 9.3µM*
Nc1n[nH]c(C2CC2)c1N=Nc1ccc(Cl)c(Cl)c1 | 22 | 2 | 42% | 51* | 30%
O=C(CC1C(=O)N(c2ccccc2)C(=O)N1CCC1=CCCCC1)Nc1ccc(F)cc1 (centres undefined) | nt | -5 | nt | nt | nt
CCn1c(=O)c(C(=O)NCc2ccc(F)cc2)c(O)c2ccccc21 | -3 | -23 | -3% | -4 | 12µM*
Cc1ccc(/C=C2/NC(=O)N(Cc3ccccc3)C2=O)s1 | 55* | 57 | 10µM* | 37 | ?
O=C(c1ccco1)[C@@H]1[C@@H]2C(=O)N(c3ccc(F)cc3)C(=O)[C@@H]2C2c3ccccc3C=CN21 (some centres undefined) | 15 | nt | -11% | 21 | ?
O=c1nc2n(c3ccccc13)Cc1ccccc1-2 | -1 | nt | -13% | -3 | -7%[5.75 µM]
CC(=O)c1sc(N/N=C2\CC3CC2C(C)C3(C)C)nc1C (centres undefined) | 34* | 35 | -29% | 48* | ?
COc1cc(C=O)ccc1OCc1cccc(Br)c1 | 47* | -9 | 50% | 70* | -11%
O=C(CN1CCN(Cc2cccc(Cl)c2)C1=O)NCc1cccs1 | 0 | -6 | -5% | 33 | -24%
O=C(CCS(=O)(=O)c1cc(Br)cc2c1N(C(=O)C1CC1)CC2)NCc1ccco1 | 3 | 23 | 8.3µM* | -7 | 10%
CCOC(=O)C(=N/O)/C(C)=N/NC(=O)C(=O)Nc1cc(Cl)ccc1Cl | -2 | -35 | 12% | -2 | 12%
CCCCCCCCCC[N+](C)(C)CCCCCCCCCC | nt | nt | 1.7µM* | nt | 1.7µM*
COc1ccc(Cn2cc(C(=O)c3ccc(F)cc3)c(=O)c3cc4c(cc32)OCCO4)cc1 | nt | -19 | nt | nt | nt
O=C(Nc1nccs1)c1cc(S(=O)(=O)N2CCOCC2)ccc1Cl | -2 | -5 | -3% | -8 | 6%
Cc1nc2ccc(NC(=O)COc3ccccc3[N+](=O)[O-])cc2s1 | 16 | ? | 3% | 29 | 25%
O=C(NC1CCCCC1)c1nnc2n1CCN(C(=O)c1ccc3occc3c1)C2 | nt | -13 | nt | nt | nt
C[C@H](CO)N1C[C@H](C)[C@@H](CN(C)S(=O)(=O)c2cccc(F)c2)Oc2ncc(Br)cc2C1=O | nt | -24 | nt | nt | nt
Cc1ccc(N(C)C(=O)c2cnn(-c3ccccc3)c2C)c(C)c1 | -1 | -20 | 5.2µM* | nt | 5.2µM*
CC(=O)Nc1ccc(NC(=O)c2ccccc2Br)cc1 | nt | 20 | nt | nt | nt
CCOc1ccc(CN(C)C(=O)CCc2ccc(S(=O)(=O)N3CCCCCC3)cc2)cc1 | nt | -60* | 13µM* | nt | ?
